Reference: PubChem BioAssay
Active and inactive are the calls of the source.

Tests used:
[1] = test system: Plasmodium falciparum Sir2 (PF13_0152, Sir2A); experiment: Plasmodium falciparum Sir2A binding compounds – biochemical, small-molecule microarray, 635 nm fluorescence, primary screen (AID 1098); details: fluorescence 635 nm, higher = more signal;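 note: score merges spot fluorescence intensity with its signal-to-noise ratio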
[2] = probe aDKK1 binding to arrayed compounds – biochemical, biotinylated probe, 635/667 nm fluorescence, primary screen (AID 1099); details: small-molecule microarray, higher = more signal;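 note: score merges 667nm spot fluorescence with signal to noise across triplicate slides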
[3] = probe aCHRDL2 binding to arrayed compounds – biochemical, biotinylated probe, 635/667 nm fluorescence, primary screen (AID 1100); details: small-molecule microarray, higher = more signal
[4] = change in splice reporter luminescence, either direction, cell-based, HEK293, spliceosome inhibition project, primary screen (AID 1101); details: HEK293 splicing luciferase reporter, 24 h, higher = more signal, called active from +8 up or from −8 down;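 note: HEK293 cells carrying a splicing-competent luciferase reporter gene; test concentration not given here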
[5] = biological target: Fibroblast growth factor 10 (Homo sapiens) (UniProt O15520); experiment: compounds binding fibroblast growth factor 10 – biochemical, small-molecule microarray, 635 nm fluorescence, primary screen (AID 1102); details: FGF10 binding, fluorescence 635 nm, higher = more signal
[6] = test system: glycogen synthase kinase-3 (GSK3A per assay name; protocol says GSK3B); experiment: compounds binding glycogen synthase kinase-3 – biochemical, small-molecule microarray, 635 nm fluorescence, GSK3A, primary screen (AID 1103); details: fluorescence 635 nm, higher = more signal; note: the record names both GSK3A and GSK3B
[7] = biological target: Epidermal growth factor receptor (Homo sapiens) (UniProt P00533); experiment: compounds binding epidermal growth factor receptor – biochemical, small-molecule microarray, 635 nm fluorescence, primary screen (AID 1104); details: EGFR binding, higher = more signal;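 note: score merges 667 nm emission intensity with spot signal to noise over triplicate slides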
[8] = biological target: Follistatin-related protein 3 (Homo sapiens) (UniProt O95633); experiment: compounds binding follistatin-related protein 3 – biochemical, small-molecule microarray, 635 nm fluorescence, primary screen (AID 1105); details: FSTL3 binding, higher = more signal;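 note: score merges emission near 667 nm and signal to noise per printed spot across three slides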
[9] = biological target: Dickkopf-related protein 1 (Homo sapiens) (UniProt O94907); experiment: small molecules binding DKK1 protein – biochemical, small-molecule microarray, 635 nm fluorescence scan, primary screen (AID 1106); details: higher = more signal;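 note: score merges emission near 667 nm with signal to noise over three replicate slides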
[10] = test system: Inhibin beta A chain (activin A); experiment: small molecules binding activin A – biochemical, small-molecule microarray, 635 nm fluorescence scan, primary screen (AID 1107); details: INHBA, higher = more signal;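 note: mouse activin A protein probed at 4.33 µg/mL on printed slides; score merges bound-protein fluorescence near 667 nm with spot signal-to-noise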
[11] = test system: Human papillomavirus type 1a protein E7 (residues 44-93); experiment: small molecules binding HPV E7 44-93 – biochemical, small-molecule microarray, residues 44-93, 635 nm fluorescence, primary screen (AID 1108); details: fluorescence 635 nm, higher = more signal;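 note: E7 fragment applied at 1 µg/mL in TBST for 1 h at 4 C; score combines spot fluorescence with its signal to noise ratio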
[12] = hepatitis C replication reporter changes, two-sided – Huh7 cells, luciferase reporter, HCV replication inhibitor project, primary screen (AID 1109); details: Huh7 HCV replicon luciferase reporter, 48 h; higher = more signal;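 note: huh7 hepatoma cells harbouring a luciferase neomycin HCV replicon reporter; luciferase luminescence as measure of HCV replicon replication; test concentration not given here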
[13] = biological target: Left-right determination factor 2 (Homo sapiens) (UniProt O00292); experiment: small molecules binding LEFTY2 protein – biochemical, small-molecule microarray, 635 nm fluorescence scan, primary screen (AID 1110); details: higher = more signal
[14] = biological target: Calmodulin-1 (Homo sapiens) (UniProt P0DP23); experiment: small molecules binding calmodulin-1 with EGTA – biochemical, small-molecule microarray, Cy5-labelled CALM1, profiling panel (AID 1111); details: Cy5-CALM1 binding fluorescence, higher = more signal;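 note: labelled calmodulin applied in Tris saline Tween buffer holding calcium plus EGTA and DTT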
[15] = biological target: Calmodulin-1 (Homo sapiens) (UniProt P0DP23); experiment: small molecules binding Ca-loaded calmodulin-1 – biochemical, small-molecule microarray, Cy5-labelled CALM1, plus calcium, artefact control for SMM control-protein annotation, profiling panel (AID 1112); details: Cy5-CALM1 binding fluorescence, higher = more signal;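 note: score merges spot fluorescence with signal to noise from triplicate slides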
[16] = probe aWnt5a binding to arrayed compounds – biochemical, biotinylated probe, 635/667 nm fluorescence, primary screen (AID 1113); details: small-molecule microarray, higher = more signal;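 note: score merges 667 nm fluorescence intensity with signal-to-noise per printed feature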
[17] = probe aShh binding to arrayed compounds – biochemical, biotinylated probe, 635/667 nm fluorescence, primary screen (AID 1114); details: small-molecule microarray, higher = more signal;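 note: probe is biotin-labelled aShh protein from a stem cell growth factor screen; measures binding of labelled protein to compounds printed on the slide; score merges feature fluorescence at 667 nm with signal-to-noise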
[18] = probe aNog binding to arrayed compounds – biochemical, biotinylated probe, 635/667 nm fluorescence, primary screen (AID 1115); details: small-molecule microarray, higher = more signal;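 note: probe is biotinylated aNog protein used at 0.15 µg/mL for 1 h at 4 C; z-score combines 667 nm fluorescence of each spot with its signal to noise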
[19] = biological target: Torsin-1A-interacting protein 1 (Homo sapiens) (UniProt Q5JTV8); experiment: compound microarray binding of lysate hLAP1 – cell lysate, small-molecule microarray, COS7 lysate, 635/667 nm fluorescence, primary screen (AID 1116); details: 635 nm fluorescence, higher = more signal
[20] = biological target: Alpha-bungarotoxin (Bungarus multicinctus) (UniProt P60615); experiment: compounds binding labelled alpha-BTX control protein – biochemical, small-molecule microarray, Alexa647 label, 635/667 nm fluorescence, artefact control for SMM control protein annotation, profiling panel (AID 1117); details: alpha-BTX-A647 binding fluorescence, higher = more signal
Chain of Alpha-bungarotoxin (Bungarus multicinctus) (P60615 whole entry, looked up): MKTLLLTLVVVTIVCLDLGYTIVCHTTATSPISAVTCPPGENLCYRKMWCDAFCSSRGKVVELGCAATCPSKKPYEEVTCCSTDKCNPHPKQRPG

Chain of Follistatin-related protein 3 (Homo sapiens) (O95633 whole entry, looked up): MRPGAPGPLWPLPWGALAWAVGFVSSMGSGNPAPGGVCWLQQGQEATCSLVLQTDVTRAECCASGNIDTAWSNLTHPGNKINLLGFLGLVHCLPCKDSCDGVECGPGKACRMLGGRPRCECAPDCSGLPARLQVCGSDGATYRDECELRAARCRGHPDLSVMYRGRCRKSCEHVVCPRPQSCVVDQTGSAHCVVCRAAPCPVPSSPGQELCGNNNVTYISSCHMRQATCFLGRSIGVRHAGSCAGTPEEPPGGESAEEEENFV
Chain of Dickkopf-related protein 1 (Homo sapiens) (O94907 whole entry, looked up): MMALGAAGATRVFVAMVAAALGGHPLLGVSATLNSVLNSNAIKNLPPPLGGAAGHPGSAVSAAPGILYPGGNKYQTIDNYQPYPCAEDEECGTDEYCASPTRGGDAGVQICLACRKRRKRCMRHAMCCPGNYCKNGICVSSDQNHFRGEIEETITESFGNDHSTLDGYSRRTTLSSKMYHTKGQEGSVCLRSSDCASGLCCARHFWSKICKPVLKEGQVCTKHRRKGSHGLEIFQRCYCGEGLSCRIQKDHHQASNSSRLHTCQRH
Chain of Fibroblast growth factor 10 (Homo sapiens) (O15520 whole entry, looked up): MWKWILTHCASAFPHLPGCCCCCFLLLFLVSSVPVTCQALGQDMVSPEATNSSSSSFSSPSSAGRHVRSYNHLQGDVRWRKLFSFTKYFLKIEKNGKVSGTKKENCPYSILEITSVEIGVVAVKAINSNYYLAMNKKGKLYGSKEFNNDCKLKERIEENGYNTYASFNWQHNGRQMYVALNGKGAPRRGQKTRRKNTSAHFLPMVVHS
Chain of Epidermal growth factor receptor (Homo sapiens) (P00533 whole entry, looked up): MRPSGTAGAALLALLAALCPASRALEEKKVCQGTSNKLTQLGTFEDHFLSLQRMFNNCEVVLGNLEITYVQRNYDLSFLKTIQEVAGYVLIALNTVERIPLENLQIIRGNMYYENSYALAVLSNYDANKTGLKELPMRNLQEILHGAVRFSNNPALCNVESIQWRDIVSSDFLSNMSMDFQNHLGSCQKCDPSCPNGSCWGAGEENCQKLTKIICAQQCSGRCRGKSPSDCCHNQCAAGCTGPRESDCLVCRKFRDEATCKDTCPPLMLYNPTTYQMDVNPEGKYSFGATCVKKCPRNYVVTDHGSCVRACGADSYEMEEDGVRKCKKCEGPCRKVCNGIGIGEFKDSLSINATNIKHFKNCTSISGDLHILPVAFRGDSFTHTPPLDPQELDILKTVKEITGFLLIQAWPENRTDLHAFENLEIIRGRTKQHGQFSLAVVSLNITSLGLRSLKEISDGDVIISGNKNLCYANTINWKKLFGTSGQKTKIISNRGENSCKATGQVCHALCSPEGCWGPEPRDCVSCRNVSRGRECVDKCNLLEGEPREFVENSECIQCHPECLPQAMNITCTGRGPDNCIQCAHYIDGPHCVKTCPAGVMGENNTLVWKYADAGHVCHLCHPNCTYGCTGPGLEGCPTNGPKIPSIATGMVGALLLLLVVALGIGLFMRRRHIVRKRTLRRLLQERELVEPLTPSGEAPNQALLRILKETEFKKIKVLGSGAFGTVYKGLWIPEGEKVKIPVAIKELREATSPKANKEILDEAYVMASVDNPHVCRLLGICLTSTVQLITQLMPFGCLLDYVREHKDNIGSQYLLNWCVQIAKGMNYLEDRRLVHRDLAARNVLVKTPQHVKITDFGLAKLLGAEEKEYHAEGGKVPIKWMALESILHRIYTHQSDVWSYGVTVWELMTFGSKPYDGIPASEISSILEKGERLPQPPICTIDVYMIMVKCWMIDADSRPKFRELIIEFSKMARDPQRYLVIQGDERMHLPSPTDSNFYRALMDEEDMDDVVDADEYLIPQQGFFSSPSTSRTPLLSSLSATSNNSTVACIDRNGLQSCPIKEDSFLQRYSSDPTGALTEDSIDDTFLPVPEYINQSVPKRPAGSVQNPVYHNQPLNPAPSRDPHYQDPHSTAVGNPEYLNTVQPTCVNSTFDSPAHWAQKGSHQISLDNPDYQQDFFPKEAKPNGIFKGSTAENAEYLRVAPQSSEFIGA
Chain of Torsin-1A-interacting protein 1 (Homo sapiens) (Q5JTV8 whole entry, looked up): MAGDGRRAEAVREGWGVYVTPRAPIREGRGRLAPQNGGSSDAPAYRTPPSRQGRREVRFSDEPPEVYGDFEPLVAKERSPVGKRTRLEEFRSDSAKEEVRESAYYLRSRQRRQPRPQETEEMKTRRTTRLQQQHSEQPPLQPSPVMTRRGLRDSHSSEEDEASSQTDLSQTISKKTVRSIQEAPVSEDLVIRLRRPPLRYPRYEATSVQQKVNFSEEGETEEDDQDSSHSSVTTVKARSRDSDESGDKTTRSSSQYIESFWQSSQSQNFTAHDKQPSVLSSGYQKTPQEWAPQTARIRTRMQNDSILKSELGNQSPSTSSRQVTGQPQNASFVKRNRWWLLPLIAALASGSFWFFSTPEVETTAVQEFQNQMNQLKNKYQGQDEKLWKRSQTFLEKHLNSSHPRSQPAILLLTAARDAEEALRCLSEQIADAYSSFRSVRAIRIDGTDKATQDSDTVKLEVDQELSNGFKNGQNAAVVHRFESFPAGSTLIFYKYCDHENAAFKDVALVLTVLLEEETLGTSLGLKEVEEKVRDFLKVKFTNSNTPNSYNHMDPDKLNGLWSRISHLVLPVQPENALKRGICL
Chain of Left-right determination factor 2 (Homo sapiens) (O00292 whole entry, looked up): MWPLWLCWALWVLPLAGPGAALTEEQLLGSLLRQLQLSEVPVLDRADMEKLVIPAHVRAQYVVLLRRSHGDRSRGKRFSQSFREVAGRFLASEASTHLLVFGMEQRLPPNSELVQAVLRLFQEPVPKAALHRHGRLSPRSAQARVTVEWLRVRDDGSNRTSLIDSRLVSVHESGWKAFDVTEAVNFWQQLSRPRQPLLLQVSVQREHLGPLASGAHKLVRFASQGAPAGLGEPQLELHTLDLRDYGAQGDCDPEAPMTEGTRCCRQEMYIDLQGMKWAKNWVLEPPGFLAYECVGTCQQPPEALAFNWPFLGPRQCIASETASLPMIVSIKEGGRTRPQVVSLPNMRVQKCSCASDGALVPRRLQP

SMILES | composite z-score [1] | composite z-score [2] | composite z-score [3] | z-score [4] | composite z-score [5] | composite z-score [6] | composite z-score [7] | composite z-score [8] | composite z-score [9] | composite z-score [10] | composite z-score [11] | z-score [12] | composite z-score [13] | composite z-score [14] | composite z-score [15] | composite z-score [16] | composite z-score [17] | composite z-score [18] | composite z-score [19] | composite z-score [20]
N#Cc1ccc(NN2C(C(O)c3ccc(I)cc3)C=CC3C(=O)N(c4ccccc4)C(=O)C32)cc1 (stereo not given) | 1.13 | 0.124 | 1.03 | 2.17 (inactive) | 0.549 | 0.656 | 0.0977 | 0.421 | -0.337 | 0.462 | 1.48 | 1.56 | -0.417 | 1.58 | 0.526 | 0.0803 | -0.16 | 1.56 | 0.0108 | 1.32
C=CC[C@]1(C(=O)OC)N=C(c2ccc(OCCCO)cc2)O[C@H]1c1ccccc1CN=[N+]=[N-] | 0.212 | 1.21 | 1.44 | -1.4 (inactive) | -0.404 | -0.52 | -0.493 | -0.363 | -0.795 | 1.31 | -0.044 | -1.31 | -0.978 | -0.643 | 0.369 | 0.0251 | -0.0289 | 0.121 | 0.782 | 1.14
CO[C@H]1COC(=O)CC=C[C@H](C)COC(=O)[C@@H](OCc2ccccc2)C=C[C@@H]1C | 0.558 | -1.12 | -1.62 | -1.71 (inactive) | 0.429 | 1.28 | 0.711 | 1.2 | 2.07 | 0.924 | -0.217 | 0.165 | 1.5 | -1.51 | -2.68 | -0.286 | -0.283 | -0.424 | 0.237 | -0.74
COC(=O)C1=C(C)N(Cc2ccccc2)c2c(C(=O)OC)c(C(=O)OC)c(C(=O)OC)c(=O)n2[C@@H]1c1ccccc1 | 0.119 | -0.056 | -0.32 | -0.449 (inactive) | 0.583 | 0.37 | 0.12 | 0.287 | 0.436 | 0.16 | -0.316 | 0.0883 | 0.431 | 1.61 | 0.141 | -0.0806 | -0.221 | -0.0286 | 0.812 | 0.732
C#C[C@H](O[Si](C#Cc1ccccc1)(C(C)C)C(C)C)c1ccccc1 | 2.08 | -0.156 | 0.104 | -0.647 (inactive) | 0.0189 | -0.75 | -0.765 | -0.643 | -0.854 | 0.0677 | -0.285 | -0.733 | -0.962 | -0.226 | 0.418 | -0.162 | -0.154 | -0.333 | -0.246 | 0.821
C[C@H]1COC(=O)[C@@H]2CCCN2C(=O)[C@@H](C)COC(=O)[C@@H]2CCCN2C1=O | -0.0175 | -0.37 | -0.675 | -0.0582 (inactive) | 0.419 | -0.295 | 0.514 | -0.0914 | 0.563 | -0.0885 | -0.663 | -0.004 | 0.417 | -0.835 | -1.09 | -0.124 | -0.0626 | -0.367 | -0.392 | -0.394
NC(=O)[C@H]1[C@@H]2C(=O)O[C@@H](c3ccccc3)[C@@H](c3ccccc3)N2[C@@H](c2ccc(O)cc2)[C@]12C(=O)Nc1ccc(C#CCCO)cc12 | 1.61 | -0.0626 | 0.604 | -0.205 (inactive) | -0.187 | -1.6 | -1.52 | -0.681 | -0.889 | -0.142 | -1.74 | 0.179 | -1.05 | -0.742 | 0.661 | -0.175 | -0.0769 | -0.158 | -0.819 | -1.58
CCN1C(C)=C(C(=O)OC)[C@@H](c2ccccc2)N2C(=O)[C@@]3(C(=O)OC)O[C@@]12[C@@H]1C(=O)CCC[C@@H]13 | 0.604 | -0.786 | -1.31 | -0.814 (inactive) | 0.903 | 0.8 | 0.648 | 1.06 | 1.85 | 1.01 | 0.0258 | -0.216 | 1.38 | -1.2 | -1.08 | -0.0758 | 0.0637 | -0.43 | 0.157 | -0.954
CC(C)C[C@@H]1NC(=O)[C@H](CC(C)C)NC(=O)[C@@]23C(=O)N[C@@H](Cc4ccccc4)C2[C@H](C)[C@@]2(C)O[C@H]2C3/C=C/CC/C=C/CNC1=O (stereo not given in full) | 1.05 | -0.233 | -0.406 | -0.218 (inactive) | 0.707 | 0.516 | 0.543 | 0.998 | 1.19 | 1.38 | 1.34 | -1.24 | 0.521 | 0.102 | -0.747 | -0.101 | -0.221 | -0.261 | 0.292 | 0.683
CCCNC(=O)[C@@H]1c2ccccc2C(=O)N(Cc2cc(F)cc(C(F)(F)F)c2)[C@H]1c1ccc(CO)cc1 | 1.54 | 0.792 | 0.853 | -1.26 (inactive) | 0.926 | 1.29 | 0.497 | 1.35 | 0.677 | 1.05 | 0.0588 | -0.901 | 0.498 | 1.04 | -0.263 | 0.0079 | 0.188 | -0.154 | 1.44 | 1.21
CCCCCCc1nc(C2CC2)c(C)c2c1[Si](C(C)C)(C(C)C)OC2 | -0.192 | -0.124 | 0.109 | -3.06 (inactive) | -0.391 | -0.562 | 0.138 | -0.127 | 0.438 | 1.54 | -0.497 | 0.127 | -0.127 | -0.682 | -0.111 | -0.124 | -0.0146 | -0.353 | -0.147 | 0.342
